In all, about 320,000 compounds went through this assay and about 22,000 (6.9%) were called active. Another 27% or so got no clear call; they are omitted. Calls follow the shape of the dose curve; as a rule, active = well fitted inhibition curve with a large enough effect; inconclusive = small, poorly fitted or top-dose-only effect, or another doubt; inactive = no such curve, though single readings can be large or run the other way. For the sample, actives were picked, then their nearest neighbours and some compounds at random.
assay: Primary qHTS for delayed death inhibitors of the malarial parasite plastid, 96 hour incubation; conditions: P. falciparum luciferase reporter growth; series mostly up to 28.7 µM; activity change, negative = inhibition: at the top concentration
How it was run: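 P. falciparum expressing integrated firefly luciferase, in erythrocytes at 2% hematocrit, 0.05% parasitemia, incubated with compounds 96 h at 37 C, 5% CO2. Growth inhibition read as loss of luminescence; two-generation exposure targets delayed-death apicoplast inhibitors.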
% is scaled to controls: 0 for no effect and ±100 for the full control effect; potency is read from the fitted curve at half-maximal effect.

Row | Structure (SMILES) | activity change, negative = inhibition | Potency
1 | CC(Cc1cccs1)N(Cc1ccc(Cl)cc1)C(=O)c1ccncc1 (stereo not given) | – | 13.1 µM (active)
2 | COc1ccc(-c2nnc(NC(=O)CS(=O)(=O)c3ccc(Cl)cc3)o2)c(OC)c1 | – | 8.28 µM (active)
3 | O=C(Nc1ccc(Cl)cc1)N1CCc2[nH]c3ccccc3c2C1 | 0% (inactive) | –
4 | Cc1ccc(NC(=O)CN(C)C(=O)Cn2nnc(-c3ccccc3)n2)cc1 | 28% (inactive) | –
5 | COc1ccc(CNC(=O)[C@H](Cc2c[nH]c3ccccc23)NC(C)=O)cc1OC | 24.8% (inactive) | –
6 | Cc1ccc(OCC(=O)NCCCNC(=O)c2cccnc2)cc1C | 12.4% (inactive) | –
7 | COc1cc(/C=C(/NC(=O)c2ccc(Cl)cc2Cl)C(=O)O)cc(OC)c1OC | 486% (inactive) | –
8 | Cc1cccc(N(Cc2ccccc2)C(=O)c2ccccc2F)c1 | -24.8% (inactive) | –
9 | CN(C)CCCN=Cc1c(O)n(Cc2ccco2)c(=O)[nH]c1=O | -6.3% (inactive) | –
10 | Cc1ccccc1-c1n[nH]c(=S)n1C | 19.3% [at 5.75 µM] (inactive) | –
11 | CCSCc1nc(N)nc(NCCc2ccccc2)n1 | 0% (inactive) | –
12 | COc1ccc(NC(=S)N2CCc3cc(OC)c(OC)cc3C2)cc1 | 6.7% (inactive) | –
13 | COc1ccc(OC)c(NC(=O)CN(C)CCOc2ccc(Br)cc2)c1 | -21.8% (inactive) | –
14 | Cc1cnc(C(=O)OCc2c(C)cc(C(C)(C)C)cc2C)cn1 | 1.17% (inactive) | –
15 | CCOC(=O)CN(Cc1ccc(OC)c(OC)c1)S(=O)(=O)c1ccc(OC)cc1 | – | 9.28 µM (active)
16 | CCOC(=O)c1c(C)[nH]c(C(=O)OCC(=O)N2CCCC2=O)c1C | 7.24% (inactive) | –
17 | COc1ccc(NC(=O)C2=CC(c3ccc(OC)c(OC)c3)=NS(=O)(=O)N2C)cc1 | 4.29% (inactive) | –
18 | CCc1c(C)[nH]c(=S)c(C#N)c1C | – | 3.29 µM (active)
19 | O=C(C1CC(=O)N(C2CCCCC2)C1)N1CCN(c2ccccc2)CC1 (stereo not given) | -5.68% (inactive) | –
20 | Cc1ccc(C(=O)OCC(=O)N2CC(C)CC(C)C2)cc1S(=O)(=O)N1CCCCC1 (stereo not given) | 8.7% (inactive) | –
21 | CCN(C(=O)CSc1nnc(-c2ccc(OC(F)F)cc2)n1N)C1CCS(=O)(=O)C1 (stereo not given) | 7.28% (inactive) | –
22 | COc1cccc(-c2ccc3c(c2)S(=O)(=O)c2cccc(C(=O)O)c2C3=O)c1OC | 8.29% (inactive) | –
23 | O=C(CSc1n[nH]c(-c2cccs2)n1)N1CCCCC1 | 26.9% (inactive) | –
24 | O=C(CNC(=O)c1cccnc1)N/N=C/c1cc(Br)c(O)c(Br)c1 | 45% (inactive) | –
25 | COC(=O)c1ccc(NC(=O)c2cc3c(CO)cnc(C)c3oc2=Nc2cccc(C(N)=O)c2)cc1 | 1.25% (inactive) | –

Row | Structure (SMILES) | activity change, negative = inhibition | Potency
26 | COc1cc2c(cc1OC)/C(=C/C(=O)c1ccc(NC(C)=O)cc1)NCC2 | 2.38% (inactive) | –
27 | O=C(/C(=C/c1cccc(Cl)c1)c1nc2ccccc2[nH]1)c1ccccc1 | – | 11.7 µM (active)
28 | COc1ccc(-n2nnnc2CNC(=O)c2ccc3ccccc3c2)cc1 | -2.21% (inactive) | –
29 | Cc1cccc(S(=O)(=O)CC(=O)Nc2nc(-c3ccccc3)cs2)c1 | -14.2% (inactive) | –
30 | COc1cccc(Nc2nnc(SCC(=O)N3CC(C)OC(C)C3)s2)c1 (stereo not given) | 34.9% (inactive) | –
31 | C/C(=N\NC(N)=S)c1ccncc1 | 17.4% (inactive) | –
32 | CCc1noc(C)c1C(=O)NNC(=O)c1ccc(F)cc1 | 12.7% (inactive) | –
33 | COc1cccc(-c2nc(CS(=O)(=O)CC(=O)NCCc3ccc(OC)c(OC)c3)c(C)o2)c1 | 20.7% (inactive) | –
34 | CC(=O)Nc1sc2c(c1C(c1cccc(F)c1)N1CCN(CCO)CC1)CCCC2 (stereo not given) | – | 7.38 µM (active)
35 | CCCCNC(=O)CCn1nc(-c2ccc(Cl)cc2)ccc1=O | -4.67% (inactive) | –
36 | Nc1cccc(-c2cc(-c3ccccc3)nc(-c3cccc(N)c3)n2)c1 | – | 10.4 µM (active)
37 | CC(C)(C)c1ccc(SCCc2ccncc2)cc1 | -26.6% (inactive) | –
38 | COc1ccccc1N=C1SC(C)CN1C(=O)C1CCC1 (stereo not given) | – | 10.4 µM (active)
39 | Cc1cccc(CCNC(=O)Cn2ncc3c([nH]c4ccc(C)cc43)c2=O)c1 | 10.2% (inactive) | –
40 | CCOC(=O)N1CCC(c2cc(=O)n(-c3ccccc3)[nH]2)CC1 | 0.756% (inactive) | –
41 | O=C(OC1CCOC1=O)c1cccc(S(=O)(=O)Nc2ccc(F)cc2)c1 (stereo not given) | -31.8% (inactive) | –
42 | CCCn1c(C2CCCN2c2nc(-c3ccc(C)cc3)cs2)nc2cc(Cl)c(N3CCCCC3)cc21 (stereo not given) | – | 3.29 µM (active)
43 | C=CCN1CC(C)/C(=N\O)CC1C (stereo not given) | 31.3% (inactive) | –
44 | Cc1nc2sc(C(=O)c3ccccc3)c(N)c2c2c1CCCC2 | -45.8% (inactive) | –
45 | Cc1ccc(C(=O)OCC(=O)NCc2cc(C)c(O)c(C)c2)cc1S(=O)(=O)N1CCCCC1 | – | 14.7 µM (active)
46 | Cc1ccc(CN2CCNC(=O)C2CC(=O)NCc2csc(C(C)C)n2)cc1 (stereo not given) | – | 11.7 µM (active)
47 | COc1ccc(COC(=O)c2ccc(Cl)c(S(=O)(=O)N3CCOCC3)c2)cc1F | – | 14.7 µM (active)
48 | O=C(CN1CCCCCC1)Nc1ccc(S(=O)(=O)N2CCCCC2)cc1 | 4.97% (inactive) | –
49 | O=C(Nc1nnc(-c2ccco2)o1)c1ccc(S(=O)(=O)N2CCOCC2)cc1 | 1.01% (inactive) | –
50 | N#Cc1nc(Cc2ccccc2)oc1NCCc1ccccc1 | – | inactive

Row | Structure (SMILES) | activity change, negative = inhibition | Potency
51 | Cc1onc(-c2ccc(Cl)cc2)c1-c1ccnn1S(=O)(=O)c1ccc(Cl)cc1 | – | 1.17 µM (active)
52 | O=C(CCC1CCCN(C(=O)Cc2ccc(F)cc2)C1)N1CCN(c2ccccn2)CC1 (stereo not given) | -10.4% (inactive) | –
53 | c1ccc(-c2cc3c(NCC4COc5ccccc5O4)ncnc3s2)cc1 (stereo not given) | – | 10.4 µM (active)
54 | Cc1ccc(NS(=O)(=O)c2cn(C)c(=O)n(C)c2=O)c(C)c1 | -6.8% (inactive) | –
55 | CCOC(=O)c1cc(C(C)C)sc1NC(=O)COC(=O)c1nccnc1N | 62.1% (inactive) | –
56 | O=C(CN1C(=O)CSC1=O)N1CCCC(Nc2ccc(F)cc2)C1 (stereo not given) | – | 1.65 µM (active)
57 | CCN(CC)CCC(c1ccc2c(c1)OCO2)c1c(OC)cc(OC)c2c(-c3ccccc3)cc(=O)oc12 (stereo not given) | – | 5.22 µM (active)
58 | COC(=O)CN1C(C)=Nc2ccc(Br)cc2C1c1ccccc1 (stereo not given) | -2.01% (inactive) | –
59 | COc1ccc(C/C(C)=N/NC(=O)c2ccncc2)cc1 | 13.4% (inactive) | –
60 | CCNC(=O)CSc1nc(-c2ccccc2)cs1 | -65.4% (inactive) | –
61 | CC1CCN(c2ccc([N+](=O)[O-])c(SCCO)c2)CC1 | -9.96% (inactive) | –
62 | Cc1cc(C)nc(SCc2ccccc2C#N)n1 | 103% (inactive) | –
63 | O=C(NC(=S)Nc1ccc(Cl)c(C(=O)O)c1)c1cncc(Br)c1 | 11.9% (inactive) | –
64 | COc1ccc(N=C2SC(C(=O)Nc3ccc(F)cc3)CC(=O)N2C)cc1 (stereo not given) | 3.01% (inactive) | –
65 | Nc1nonc1-n1nnc(C(=O)N/N=C\c2ccncc2)c1CN1CCCCC1 | 79% (inactive) | –
66 | Cc1ccc(OCCNC(=O)CCNS(=O)(=O)c2ccc(Br)cc2)cc1 | 71.1% (inactive) | –
67 | O=C(Oc1ccc(F)cc1)N1CCOCC1 | 56.1% (inactive) | –
68 | Cc1cccc(NC(=O)NC2(C)CCS(=O)(=O)C2)c1 (stereo not given) | 18.6% (inactive) | –
69 | CCOC(=O)c1c(NC(=O)c2ccc(N3CCOCC3)c([N+](=O)[O-])c2)sc(C)c1C | 3.58% (inactive) | –
70 | CC1CCC(NC(=O)CNC(=O)c2ccc3ccccc3c2)CC1 (stereo not given) | 41.9% (inactive) | –
71 | Cc1nc(C)c2c(c1C(F)(F)F)-c1ccccc1C2(F)F | – | 11.7 µM (active)
72 | CCCN(CCC)c1nc2c(C)cccn2c(=O)c1/C=C1/SC(=S)N(Cc2ccco2)C1=O | – | 2.08 µM (active)
73 | COc1ccc(-c2nnc3n2CCCCC3)cc1 | 32.2% (inactive) | –
74 | Cc1cccc([C@@H]2[C@@H]3C(=O)N(Cc4ccccc4)C(=O)[C@@H]3[C@]3(Cc4ccc(Cl)cc4)C(=O)N(c4cccc(Cl)c4)C(=O)N23)c1 | -22.4% (inactive) | –
75 | O=C(c1cc(COc2ccc(F)cc2F)on1)N1CCOCC1 | -3.11% (inactive) | –

Row | Structure (SMILES) | activity change, negative = inhibition | Potency
76 | CCc1ccc(C(CNc2nc(C(F)(F)F)nc3ccccc23)N(C)C)cc1 (stereo not given) | – | 11.7 µM (active)
77 | N#Cc1c(Cl)nc(-c2cccnc2)nc1-c1ccccc1 | 5.64% (inactive) | –
78 | CCOC(=O)c1cn[nH]c1NC(=S)Nc1ccccc1 | 183% (inactive) | –
79 | Cc1ccc(Nc2nc(N3CCOCC3)nc(N3CCOCC3)n2)cc1Cl | -16.3% (inactive) | –
80 | COC(=O)COc1ccc2c(c1C)O/C(=C\c1ccco1)C2=O | 86.9% (inactive) | –
81 | Cc1cc(C)c2c(Cn3ccnc3)cc(=O)oc2c1 | -21% (inactive) | –
82 | C/C(=N\NC(=O)c1ccccc1F)c1ccccn1 | -24.9% (inactive) | –
83 | Cc1cc(Br)ccc1NC(=O)CN(C)C(=O)CN1C(=O)NC2(CCCC2)C1=O | 14.6% (inactive) | –
84 | NS(=O)(=O)c1ccc(CCNC(=O)CNC(=O)Cc2ccccc2)cc1 | 12.5% (inactive) | –
85 | Cc1cc(=O)oc2cc(OCC(=O)Nc3nnc(C4CC4)s3)ccc12 | 24.1% (inactive) | –
86 | O=C(CCC1CCCC1)N=C1SC2CS(=O)(=O)CC2N1Cc1ccccc1 (stereo not given) | 37.1% (inactive) | –
87 | CCCc1cc(=O)oc2c(C)c(OCC(=O)NCc3ccccn3)ccc12 | 14% (inactive) | –
88 | CCN(CC)C(=O)C(=O)c1cn(CC(=O)NCc2ccc3c(c2)OCO3)c2ccccc12 | 30.1% (inactive) | –
89 | Cn1c(=O)c2c(ncn2CC(COCc2ccccc2Cl)OCc2ccccc2Cl)n(C)c1=O (stereo not given) | – | 9.28 µM (active)
90 | COC(=O)C1C(=O)NCC1c1ccc(C)cc1 (stereo not given) | 9.9% (inactive) | –
91 | Cc1c(C)c(C)c(S(=O)(=O)N2CCC3(CC2)OCCO3)c(C)c1C | -0.851% (inactive) | –
92 | COc1ccc(CNC(=O)C(c2ccc(O)cc2)N(Cc2ccco2)C(=O)c2snc(C(N)=O)c2N)cc1 (stereo not given) | -9.26% (inactive) | –
93 | CC(C)(C)n1ncc2c(=O)n(Cc3c(Cl)cccc3Br)cnc21 | -44.3% (inactive) | –
94 | CN(C)S(=O)(=O)c1ccc(Cl)c(NC(=O)COC(=O)CC(NC(N)=O)c2ccc(Cl)cc2)c1 (stereo not given) | 5.17% (inactive) | –
95 | Cc1ccc(SCc2cc(=O)[nH]c(N3CCCCC3)n2)cc1 | – | 5.22 µM (active)
96 | CS(=O)(=O)N1CCc2nc(-c3ccccc3)sc2C1 | 243% (inactive) | –
97 | COc1ccc(N=C(C)c2sc3ccccc3c2O)cc1 | 166% (inactive) | –
98 | Cn1c2c(c(=O)n(C)c1=O)[C@@H]1c3c(ccc4ccccc34)OC[C@@H]1CO2 | 43% (inactive) | –
99 | COc1ccc(N(CC(=O)Nc2cc(OC)cc(OC)c2)S(=O)(=O)c2c(C)n[nH]c2C)cc1 | 3.89% (inactive) | –
100 | COc1ccc(CCNc2nc(-c3cccc(NC(C)=O)c3)cs2)cc1OC | 4.61% (inactive) | –
